Screens as filed in PubChem.
hNpr1 antagonist: human Npr1 receptor antagonism; HEK293 hNpr1 GloSensor cGMP, ANP-stimulated luminescence; 76,000 compounds, 1.6% hits; P16066; Potency, µM (series often up to 46.3 µM), inactives show at the highest dose activity change, negative = inhibition, actives largely listed as inhibitors; calls by dose curve; note: nearly all actives have a fitted effect of over 60% in size
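Compound pre-incubated 30 min at room temperature on GloSensor-loaded HEK293 cells stably carrying hNpr1 and the pGS-40F cGMP biosensor. Stimulation uses hNppA at 0.1 nM final; luminescence is taken at baseline and 20 min post-agonist.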
FLuc inh: blocks purified firefly luciferase enzyme activity | P08659 | purified P. pyralis luciferase, luminescence, biochemical | Potency, µM (doses to about 115 µM), hits mostly inhibitors | 76,000 compounds, 2.5% hits | AID 1347043; note: nearly all actives have a fitted effect of over 65% in size
Target sequence (P08659 whole entry, looked up): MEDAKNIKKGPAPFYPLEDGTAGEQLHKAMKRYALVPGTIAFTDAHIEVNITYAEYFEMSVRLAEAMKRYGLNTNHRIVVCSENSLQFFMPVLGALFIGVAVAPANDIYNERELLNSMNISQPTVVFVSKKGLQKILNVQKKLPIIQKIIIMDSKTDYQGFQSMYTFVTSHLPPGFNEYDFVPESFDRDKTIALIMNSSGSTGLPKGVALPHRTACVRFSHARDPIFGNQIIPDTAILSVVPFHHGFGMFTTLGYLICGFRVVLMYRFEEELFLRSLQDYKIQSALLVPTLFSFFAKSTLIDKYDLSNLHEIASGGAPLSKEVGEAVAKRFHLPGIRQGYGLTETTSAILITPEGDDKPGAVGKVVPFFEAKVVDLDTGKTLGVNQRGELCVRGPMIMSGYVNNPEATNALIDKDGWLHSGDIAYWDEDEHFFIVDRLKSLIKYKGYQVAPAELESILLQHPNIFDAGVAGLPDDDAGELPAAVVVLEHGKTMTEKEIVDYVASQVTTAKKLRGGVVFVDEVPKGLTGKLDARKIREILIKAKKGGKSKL
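Luminescence read by CCD imager after adding enzyme (10nM final) to wells holding compound, titrated in qHTS. Substrates 10uM each D-luciferin and ATP; buffer 50mM Tris acetate pH 7.5, 10mM Mg acetate, Tween-20, BSA.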
HEK cytotox: HEK 293 cell cytotoxicity | Potency, µM (titrated, usually from 115 µM), for inactives: at the top dose activity change, negative = cytotoxicity, actives largely listed as inhibitors | AID 1345083 | 94,000 compounds, 6.6% hits | HEK 293 viability, ATP luminescence (CellTiter-Glo), 48-72 h; note: nearly all actives have a fitted effect of over 60% in size
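HEK 293 cells at 250 cells/well were exposed to compounds by pintool transfer for 48 or 72 hr at 37 degree Celsius, 5% CO2. Viability was read as ATP-coupled luminescence with CellTiter-Glo after 10 min at room temperature.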
3T3 cytotox: cytotoxic compounds in NIH 3T3 cells. NIH 3T3 viability, CellTiter-Glo ATP luminescence, 48-72 h. Potency, µM (top dose mostly 96.7 µM), for inactives: at the top dose activity change, negative = cytotoxicity, hits mostly inhibitors. 94,000 compounds, 4.3% hits; note: nearly all actives have a fitted effect of over 55% in size
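First NIH 3T3 cells are plated at 400 cells/well; next compound is pinned in; then plates incubate 48 or 72 hr at 37 °C; finally CellTiter-Glo is added and luminescence read after 10 min.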
* hit, by the source's call; i = inactive; ? = inconclusive; . = not tested or not shown; ! = not confirmed by another sample; [ ] = dose if it differs, or a comment. A selection: hits, their analogues and other compounds. The true share with any hit is near 11%. Unless noted, calls come from the whole dose curve; as a rule, active = well fitted curve in the direction sought with a large enough effect; inconclusive = small, poorly fitted or top-dose-only effect, or another doubt; inactive = no such curve, though single readings can be large; an effect the other way counts as inactive or inconclusive. % is set by controls: 0 for no effect and ±100 for the full control effect; potency is the fitted concentration of half-maximal effect.

SMILES | hNpr1 antagonist | FLuc inh | HEK cytotox | 3T3 cytotox
O=C(NCCOc1ccccc1)c1nc2c(o1)CCN(Cc1c(F)cccc1F)CC2 | -1.0%[70.6 µM] | i | ? | ?
COc1ccc(-c2ccc3nnc(CNC(=O)c4cccn4C)n3n2)cc1 | 0.5% | i | -11.7% | -16.7%
COCCNC(=O)[C@@H]1CCCN1c1nccc(Nc2ccccc2Cl)n1 | . | . | -30.0% | -27.6%
Cc1ncsc1CCCNc1nc(-c2ccccn2)nc2c1CCNCC2 | 0.2% | i | -22.4% | -15.4%
COc1cccc(-c2cc(C(=O)Nc3ccc(F)cc3)c3cnn(C)c3n2)c1 | . | . | ? | -13.5%
Cc1cc(OCC(=O)O)c(C)c2c1CC[C@@H]([C@H](C)C(=O)NCc1ccccc1)C2 | 2.8%[70.6 µM] | i | i | 79.4µM*
OC[C@@H]1CN(CC2CC2)C[C@H]1c1nc(-c2ccncc2)no1 | 0.2% | 35.5µM* | -2.6% | -11.1%
c1cnc2nc([C@H]3CCN(C4CCCCC4)C3)[nH]c2c1 | 3.6%[70.6 µM] | 28.2µM* | -13.8%[230 µM] | 1.7%[230 µM]
CN(C)C[C@@H]1CN(Cc2ccccn2)C[C@H]1NC(=O)c1cccc(Cl)c1 | 7.4% | i | ? | ?
O=C1c2c(nc(COc3ccccc3)n2Cc2ccccc2)NCCN1CCOc1ccccc1 | -25.1% | i | 31.6µM* | ?
COc1ccc(CN2CCNc3cc(Nc4ccccc4)ncc3C2)cc1O | -12.4%[70.6 µM] | i | 100µM* | 79.4µM*
COc1cccc(N2C(=O)NC(=NC3CCCCC3)C23CCCN(Cc2ccc(N(C)C)cc2)C3)c1 (stereo not drawn) | . | . | 31.6µM* | 28.2µM*
CC1=NS(=O)(=O)N(Cc2ccccc2F)C=C1C(=O)O | -1.6% | i | 1.5% | -15.8%
CCN1C(=O)C2CC3(CCN(Cc4ccc(F)c(F)c4)CC3)CN2C1=O (stereo not drawn) | -11.3% | i | 31.6µM* | ?
O=C(c1cccs1)N1CCCn2cc(-c3ccccc3F)nc21 | -3.7% | 22.4µM* | ? | -5.8%
COCCOc1ccc2c(n1)CCN(C(=O)Cc1cccc(OC)c1)C2 | -0.8% | i | 0.7% | -14.9%
O=C(NCCC1=CCCCC1)C1CCN(C(=O)c2ncn3c2COC(c2ccccc2)C3)CC1 (stereo not drawn) | -22.4% | 2µM* | -6.5% | -9.7%
COc1ccc(NC(=O)N2CCC(Oc3ccc(-c4noc(C5CC5)n4)cc3)C2)cc1 (stereo not drawn) | ? | ? | ? | -20.8%
Cc1ccc(-n2cc(CN3CCn4nc(C(O)c5nccn5C)cc4C3)cn2)cc1 (stereo not drawn) | 5.6% | ? | -7.6% | -22.8%
Cc1nn2c(c1-c1ccccc1[S+](C)(=O)[O-])N(Cc1ccccc1)CCC2 | -1.8%[70.6 µM] | i | ? | 10µM*
CSc1ccc(-c2ccc3c(c2)C(=O)N2CCN(C(=O)CC(C)(C)C)C[C@@H]2C(=O)N3)cc1 | -20.4% | i | 35.5µM* | ?
O=C(C1CCCC1)N1CCC2(C1)C(=O)N(CCc1ccccc1)c1ccccc12 (stereo not drawn) | -2.8% | i | 39.8µM*! | ?
O=C(CN1CCCc2nc(C3CC3)ncc2C1=O)NCCCN1CCc2ccccc2C1 | 0.6% | i | i | 2.4%
Cc1ccc(Nc2ccnc(N3CCC(NC(=O)c4ccc(Cl)nc4)CC3)n2)cc1 | . | . | 39.8µM* | 39.8µM*
CCc1nc2c(c(-c3ccc(Cl)cc3)n1)CCN(Cc1ccc(OC)cc1)CC2 | 1.6% | i | ? | ?
SMILES | hNpr1 antagonist | FLuc inh | HEK cytotox | 3T3 cytotox
O=C(C1CCCCN1Cc1ccc(-c2ccsc2)cc1)N1CCC(Cc2ccccc2)CC1 (stereo not drawn) | . | . | ? | 35.5µM*
Cc1ccccc1CC(=O)N1CCC2(CC1)N=C(c1cccc(Br)c1)NO2 | ? | i | 89.1µM* | ?
O=c1cc(N2CCOCC2)oc2c(-c3ccccc3Oc3ccccc3)nccc12 | -2.2%[70.6 µM] | i | ? | ?
COc1ccc(OC)c(CN2CC(Oc3ccccc3C(=O)NCc3ccccc3)C2)c1 | -24.8% | i | 31.6µM* | ?
O=C(NC1CCCC1)N1CCC(c2noc(-c3cccnc3)n2)C1 (stereo not drawn) | -1.8% | i | -4.7% | -12.9%
Fc1ccc2nc([C@H]3CCN(C4CCC4)C3)[nH]c2c1 | 39.8µM* | 5.01µM* | ? | ?
O=C(Cc1c[nH]c2ncc(-c3ccccc3)cc12)NCCN1CCOCC1 | 2.8%[70.6 µM] | i | -16.0%[172 µM] | ?
O=C(NCCc1ccccc1F)c1ccc2nnc(Cc3ccco3)n2c1 | . | . | -12.8% | ?
Cn1ncc2c(C(=O)NCc3ccccc3Cl)cc(-c3ccc(C(F)(F)F)cc3)nc21 | . | . | ? | -32.9%
Cc1ccc(C2Cn3nnc(C(=O)N4CCC(C(=O)NCc5ccc(F)cc5F)CC4)c3CO2)cc1 (stereo not drawn) | -2.4% | ? | -1.3% | i
